# From PubChem BioAssay AID583 (Sanford-Burnham Center for Chemical Genomics, 2007)
# Where “and” joins values, the source holds several entries; their conditions need not be identical. Equal values may be shown once. Out of some 140,000 compounds screened, about 80 (0.06%) were called active. This is one part of a sample in which actives are shown more often than they occur. Cut-off read from the data, not from the text of the source: active = displacement above about 50%; inactive = the rest. Where a structure was tested more than once in an assay, its records may differ in their call.
# Target: Heat shock 70 kDa protein 1A (Homo sapiens) (UniProt P0DMV8)
# Sequence (P0DMV8 whole entry, looked up): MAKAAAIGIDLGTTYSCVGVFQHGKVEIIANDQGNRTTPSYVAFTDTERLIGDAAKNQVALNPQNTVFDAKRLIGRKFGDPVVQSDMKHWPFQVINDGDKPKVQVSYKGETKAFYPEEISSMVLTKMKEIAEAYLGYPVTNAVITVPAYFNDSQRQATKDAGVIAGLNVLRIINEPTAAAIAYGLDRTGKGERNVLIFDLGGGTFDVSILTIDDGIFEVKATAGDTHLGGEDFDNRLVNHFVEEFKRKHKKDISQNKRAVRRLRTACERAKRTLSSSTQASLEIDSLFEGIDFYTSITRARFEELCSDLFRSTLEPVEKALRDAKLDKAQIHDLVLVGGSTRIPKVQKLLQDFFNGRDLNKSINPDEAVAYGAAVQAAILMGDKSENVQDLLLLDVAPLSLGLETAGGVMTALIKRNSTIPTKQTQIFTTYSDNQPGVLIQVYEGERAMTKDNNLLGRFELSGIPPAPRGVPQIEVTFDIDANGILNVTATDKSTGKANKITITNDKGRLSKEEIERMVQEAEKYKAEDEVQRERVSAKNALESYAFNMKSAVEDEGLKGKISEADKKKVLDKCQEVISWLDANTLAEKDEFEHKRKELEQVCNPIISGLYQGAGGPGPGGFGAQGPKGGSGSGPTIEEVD
# Assay: small molecules displacing fluorescent ligand from Hsp70 – biochemical, fluorescence polarization, primary screen (AID 583);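 note: plate controls were vehicle for no effect and reference ligand for full effect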
# Conditions: Hsp70 fluorescence polarization probe displacement, mP; at 20 µM; stronger effect = higher value
row,Compound,displacement
1,COCCOC(=O)c1ccc(NC(=O)COc2ccc(C)c(C)c2)cc1,86.3% (active)
2,O=[N+]([O-])c1cc(NS(=O)(=O)Cc2ccccc2)ccc1F,3.6% (inactive)
3,O=C(Cn1nc(C(=O)O)c2ccccc2c1=O)NCC1CCCO1 (stereo not given),-0.7% (inactive)
4,O=C(COc1ccc([N+](=O)[O-])cc1)Nc1cccc(Cl)c1Cl,2.1% (inactive)
5,CCOC(=O)c1[nH]cnc1C(=O)Nc1ccccc1,0% (inactive)
6,COc1cccc(OCCOc2c(Cl)cc(/C=C3/SC(=S)NC3=O)cc2OC)c1,0.2% (inactive)
7,CN(c1ccc(C(=O)NC2CC2)cc1)S(=O)(=O)c1ccccc1,0.5% (inactive)
8,O=C(NCc1ccc2c(c1)OCO2)C1COc2ccccc2O1 (stereo not given),3.3% (inactive)
9,Cc1ccc(NC(=O)CSc2nnc(-c3ccccc3Br)o2)cc1C,-2.9% (inactive)
10,COc1ccc(Cn2c3nc4ccccc4nc3c3c(=O)n(Cc4ccco4)c(C)nc32)cc1,2.5% (inactive)
11,N#Cc1c2c(c(NCCCN3CCOCC3)n3c1nc1ccccc13)CCC2,3.4% (inactive)
12,Cc1ccc(-n2[nH]c(C)c(C=Nc3ccc(C)cn3)c2=O)cc1,2% (inactive)
13,O=C(O)c1cccc(N2C(=O)c3ccc4c5c(ccc(c35)C2=O)CC4)c1,70% (active)
14,O=C1NC(=S)N(c2ccccc2F)C(=O)/C1=C/c1ccc(Sc2ccccc2)o1,0.9% (inactive)
15,O=C(CCCC(=O)N1CCCCC1)NCc1ccco1,-1.6% (inactive)
16,CN(C)CCCNc1c2c(c(C#N)c3nc4ccccc4n13)CCC2,3.6% (inactive)
17,Cc1ccc(-c2ccccc2)n1-c1cccc(C(=O)O)c1,-1.8% (inactive)
18,CCOC(=O)c1sc2ncc([N+](=O)[O-])c(NC)c2c1N,-5.6% (inactive)
19,CCn1cc(Br)c(C(=O)Nc2ccc(OC)cc2)n1,8.2% (inactive)
20,O=C1S/C(=C\c2cccs2)C(=O)N1c1cccc(Cl)c1,-1.3% (inactive)
21,O=c1oc2c(O)c(O)ccc2c2c1CCC2,1.2% (inactive)
22,O=C(O)CCCCCN1C(=O)/C(=C/c2cccc(F)c2)SC1=S,-1.8% (inactive)
23,COC(=O)c1cc(C#N)c(SCc2ccccc2)nc1C,-5% (inactive)
24,O=C1C(=O)N(CC2CCCO2)C(c2cccc([N+](=O)[O-])c2)/C1=C(/O)c1ccccc1 (stereo not given),-4.4% (inactive)

row,Compound,displacement
1,C=CCN1C(=O)/C(=C/c2cccc(OCc3ccccc3Cl)c2)SC1=S,0.3% (inactive)
2,COc1cccc(C(=O)NC2CC3CCCC(C2)N3CC(=O)Nc2ccc(N(C)C)cc2)c1 (stereo not given),2.7% (inactive)
3,N#Cc1c(NC(=O)CCCN2C(=O)c3ccccc3C2=O)sc2c1CCCC2,2.9% (inactive)
4,Cc1ccc(C)n1-c1ccc(SCC(=O)O)cc1,100% (active)
5,O=C1CC(c2ccccc2)c2ccc(O)cc2O1 (stereo not given),2.6% (inactive)
6,CC(NS(C)(=O)=O)C(c1cccs1)N1CCN(Cc2ccccc2)CC1 (stereo not given),3.1% (inactive)
7,CCOC(=O)c1c(C)[nH]c(C(=O)COC(=O)C(C)N2C(=O)C3CCCCC3C2=O)c1C (stereo not given),-1.9% (inactive)
8,NC(=O)c1c(NC(=O)CCN2C(=O)c3ccccc3C2=O)sc2c1CCC2,-3.3% (inactive)
9,Cc1ccc(N=C2NC(=O)/C(=C/c3ccc(O)c([N+](=O)[O-])c3)S2)cc1Cl,66.9% (active)
10,COC(=O)c1ccc(C(=O)OC)c(NC(=O)CSc2nnc(-c3ccccc3Cl)o2)c1,1.6% (inactive)
11,O=C(O)c1cccc(N2C(=O)c3ccc(Br)cc3C2=O)c1,-5.6% (inactive)
12,O=C(CNC(=O)c1ccc(Cl)cc1Cl)c1ccccc1,1.6% (inactive)
13,Cc1ccc(C)n1-c1ccc(C(=O)O)c(O)c1,98.5% (active)
14,CN(C)c1ccc(/C=C2\NC(=O)c3ccccc3C2=O)cc1,2.7% (inactive)
15,Cc1cc(C)c(NC(=O)c2c(-c3ccccc3)noc2C)c(C)c1,1.9% (inactive)
16,CCN1C(=O)/C(=C\c2ccc(OCc3ccccc3Cl)cc2)SC1=S,-2.5% (inactive)
17,O=C1NC(=S)N/C1=C\c1ccc(-c2cc([N+](=O)[O-])ccc2Br)o1,51.2% (active)
18,C=CCN1C(=O)/C(=C\c2ccc(I)o2)C(=O)NC1=S,0.9% (inactive)
19,O=C(c1coc(=O)c(Br)c1)N1CCCc2ccccc21,6.5% (inactive)
20,Cc1ccc(-c2ccccc2)n1-c1ccccc1C(=O)O,5.6% (inactive)
21,CN(C)c1ccc(/C=N/N=C2/NC(=O)C(Cc3ccc(Cl)cc3)S2)cc1 (stereo not given),-3.1% (inactive)
22,O=C(CN(Cc1ccco1)C(=O)CNS(=O)(=O)c1ccccc1)NC1CCCCC1,5.9% (inactive)
23,Cn1cccc1/C=C1/C(=O)NC(=S)N(c2cccc(Cl)c2)C1=O,37.8% (inactive)
24,CCOC(=O)c1c(NC(=O)c2cccnc2)sc2c1CCC2,-2% (inactive)

row,Compound,displacement
1,COc1ccccc1NC1=NC2(CCCCC2)N=C(N)N1,97.6% (active)
2,O=C(NCCc1ccccc1)c1cnc2sccn2c1=O,-1.6% (inactive)
3,CC1=C(C(=O)Nc2ccccc2C)C(c2ccc(C)o2)N2C(=O)CSC2=N1 (stereo not given),1.1% (inactive)
4,CCc1ccccc1NC(=O)CN(c1ccc(OC)c(Cl)c1)S(C)(=O)=O,-3.3% (inactive)
5,Oc1[nH]c2ccccc2c1N=Nc1nc(-c2ccccc2)c2cc(Br)ccc2n1,-0.1% (inactive)
6,O=C(Nc1ccc(N2CCOCC2)cc1)Nc1ccc2nc(-c3ccco3)c(-c3ccco3)nc2c1,1.1% (inactive)
7,C=CCN1C(=O)/C(=C\c2ccc(OCc3ccccc3Cl)cc2)SC1=S,56.5% (active)
8,Cc1ccc(C)n1-c1cc(C(=O)O)ccc1O,27% (inactive)
9,O=C(O)c1ccc(-c2ccc(/C=C3\SC(=S)N(c4ccc([N+](=O)[O-])cc4)C3=O)o2)cc1,55.5% (active)
10,COc1cc(OC)cc(C(=O)N2CCN(C(=O)c3cccc(F)c3)CC2)c1,2.3% (inactive)
11,Cc1ccc(C)n1Cc1ccc(C(=O)O)cc1,103% (active) and 21.6% (inactive)
12,O=C1NN(c2cccc(Cl)c2)C(=O)/C1=C\c1ccc(-c2cccc(C(=O)O)c2)o1,55.5% (active)
13,CCOc1cc(C2Nc3ccc4ccccc4c3C3=C2CC(C)(C)CC3=O)ccc1O (stereo not given),2.3% (inactive)
14,CC(NC(=O)c1c(NC(=O)c2ccco2)sc2c1CCCCC2)c1ccccc1 (stereo not given),-6% (inactive)
15,O=C(O)C1Nc2c(cccc2[N+](=O)[O-])C2C=CCC12 (stereo not given),76.9% (active)
16,C=CCN1C(=O)/C(=C\c2ccc([N+](=O)[O-])o2)C(=O)NC1=S,95.9% (active)
17,Cc1c(O)ccc2c1oc(=O)c1ccccc12,2.3% (inactive)
18,O=C1NN(c2ccc(F)c(Cl)c2)C(=O)/C1=C\c1ccc(-c2cccc(C(=O)O)c2)o1,5.7% (inactive)
19,O=C1c2cccc3cccc(c23)C(=O)N1c1ccc2c(c1)OCO2,-2.6% (inactive)
20,COc1ccc(C2Nc3ccccc3NC3=C2C(=O)CC(c2ccc(Cl)cc2)C3)cc1 (stereo not given),-0.1% (inactive)
21,Cc1ccc(C)n1-c1ccc(CC(=O)O)cc1,23.3% (inactive)
22,O=C1NC(=O)N(c2ccccc2F)C(=O)/C1=C/c1ccc(I)o1,20.6% (inactive)
23,O=C1NC(=S)N/C1=C\c1ccc(-c2cccc([N+](=O)[O-])c2)o1,0.3% (inactive)
24,NC(=O)c1ccc(NC(=O)Cc2ccc(Cl)cc2)cc1,-3.6% (inactive)

row,Compound,displacement
1,Cc1ccc(NC(=O)c2ccccc2Br)cc1,1.9% (inactive)
2,O=[N+]([O-])c1ccc(C2Nc3ccc([N+](=O)[O-])cc3C3C=CCC32)cc1 (stereo not given),0.4% (inactive)
3,CCOc1ccc(N2C(=O)/C(=C/c3ccc(N(CC)CC)o3)C(=O)NC2=S)cc1,-73.8% (inactive)
4,N#Cc1c(NC(=O)CCN2C(=O)c3ccccc3C2=O)sc2c1CCCC2,72.6% (active)
5,Nc1ccc(S(=O)(=O)O)c2cccc(O)c12,34.1% (inactive) and 73.7% (active)
6,Cc1nn(-c2ccc(F)cc2)c(C)c1NS(=O)(=O)c1ccc(Cl)cc1,1% (inactive)
7,O=C(Nc1cccc2nsnc12)c1ccc(Cl)cc1Cl,3.7% (inactive)
8,C=CCn1c2ccccc2c2nnc(SCC(=O)Nc3sc4c(c3C#N)CCCC4)nc21,-2% (inactive)
9,O=C(O)COc1ccc(N2C(=O)C=CC2=O)cc1,0.9% (inactive)
10,C/C(=N\NC(=O)c1cc(-c2cccc([N+](=O)[O-])c2)n[nH]1)c1ccccc1O,-0.9% (inactive)
11,CCOC(=O)c1ccc(N2N=C(C)/C(=C/C=C/c3ccco3)C2=O)cc1,0.7% (inactive)
12,CCOc1ccc(N(CC(=O)NC2CCCCC2)S(=O)(=O)c2ccc(Cl)cc2)cc1,2.4% (inactive)
13,CCN(CC)C(=O)CSc1nnc(CCN)o1,-0.4% (inactive)
14,COc1ccc(NC(=O)Cn2nc(C)c3ccccc3c2=O)cc1,-1% (inactive)
15,CCOc1cccc(=[O+]CC)c2c(C)oc(C)c12,80.7% (active)
16,O=C1N/C(=N/N=C/c2ccccc2)SC1Cc1ccccc1Cl (stereo not given),-1.4% (inactive)
17,CCc1ccc(N2C(=O)/C(=C/c3ccc(I)o3)C(=O)NC2=S)cc1,84.7% (active)
18,CC(C)(C)c1ccc(OCC(=O)O)cc1,4.2% (inactive)
19,Nc1ccc2c(c1)C(=O)N(c1ccccc1)C2=O,8.5% (inactive)
20,CCOC(=O)C(=O)Nc1ccc(F)cc1,5.5% (inactive)
21,CCOC(=O)c1c(C)nc(-c2ccccc2)nc1NC(C)=O,0.2% (inactive) and 7.4% (inactive)
22,CC(C)c1c(O)nc(SCC(=O)Nc2ccc3c(c2)CCC3)[nH]c1=O,1.5% (inactive)
23,CCOC(=O)c1[nH]cnc1C(=O)Nc1ccccn1,-29.4% (inactive) and -2.5% (inactive)
